From PubChem
Many of the other results were omitted from the sample, so hits are more common in it than they were.
ROC1-CUL1 inh: inhibitors of human ROC1-CUL1 ubiquitin ligase activity; AID 1347404; in vitro K48 di-Ub FRET, acceptor:donor ratio, 45 min; inhibition, % at 10 µM; 140,000 compounds, 0.6% hits; in the data active means inhibition above about 25%
Hits are given with their value; i = inactive.

SMILES | ROC1-CUL1 inh
CCc1n[nH]c(=S)n1/N=C/c1cc(C)n(-c2ccc(OC)cc2)c1C | i
O=C(c1ccc(Cl)s1)N1CCN(C2CCCCC2)CC1 | 72
CS(=O)(=O)Oc1ccc2c(-c3ccccc3C(=O)O)c3ccc(=O)c(I)c-3oc2c1I | 117
CCc1cc2c(=O)oc(-c3ccc(Cl)cc3)nc2s1 | i
CCOc1cc(CNc2ccc(C)c(Cl)c2)cc(Cl)c1OCc1ccc(Cl)cc1Cl | i
Cc1cccc(COc2ccc(CC3=NC(=S)N(C)C3=O)cc2)c1 | i
CCOC(=O)c1c(N=NC(C#N)C(=O)OCC)n[nH]c1C (stereo not given) | i
O=C(C1CCC1)N1CCN(Cc2ccc(Cl)c(Cl)c2)CC1 | i
O=c1[nH]cc(I)cc1I | i
CCOC(=O)c1c(C)sc(-c2c(-c3ccc4c(c3)OCCO4)[nH]c3c2c(=O)n(C)c(=O)n3C)c1O | 33.2
CCn1c(Cc2ccccc2)nnc1SCC(=O)Nc1cc(Cl)cc(Cl)c1 | i
CCCCn1c(=O)c2c(nc3n2CC(C)=NN3C)n(C)c1=O | i
O=C(Nc1ccc2nc(SCC(=O)N3CCCC3)sc2c1)c1cccc(Cl)c1 | i
Cc1ccc(-c2nnnn2-c2cccc(C(=O)c3ccccc3)c2)cc1 | i
Cc1cccnc1CCNc1nncc(-c2cccc3ccccc23)n1 | i
CC(NS(=O)(=O)Cc1cccc(Cl)c1)c1ccccc1 (stereo not given) | i
CCOc1cc(/C=C2\SC(=Nc3cccc(Cl)c3C)NC2=O)cc(Br)c1OC | i
Cc1c(C)n2c3c(=O)[nH]c(=O)n(C)c3nc2n1CCO | i
O=C1SC(SCc2ccccc2Cl)=N/C1=C\C=C\c1ccco1 | 88
O=C(O)c1nn(-c2ccccc2)c(-c2ccccc2)c1C(=O)c1ccccc1 | i
Cc1ccccc1NC(=O)c1ccc(C2CCCN2)s1 (stereo not given) | i
